The labels stand for the following.
B1: chr12:123662440:123662541:+|3pUTR|ENSG00000111358|unk|FALSE|unique (ssRNA)
RNA: GGGAGUUCUACAGUCCGACGAUCAAUGGAAAUCACAAUUUUAAGUCUAGGAAAUAAAGUAUUAUAUAUACUUUCAAACAAGCUAGCAAGGCUUUUAUUAUUACUUUUUUAUUUGAAAUAUCUUAUAUAUUUGGUUAGUUCUGUCAACAGAGGAUUGAGCAUCA
B2: chr6:145382534:145384023:-|three_prime_utr|ENSG00000112425|control|control|control (ssRNA)
RNA: GGGAGUUCUACAGUCCGACGAUCUCAACAUGAUUUAACAGAUCUAUAUGUUAAAGGAGAAAAAGAUAUGUGGAUGCUAUCAAUAGUAGCUGAAAAGCAUUUUCAGAAAUCUGUAAGUAGAGGAAAUGUAUUCAUAUGUUUCUACAACAGAGGAUUGAGCAUCA
B3: chr8:74853834:74853946:+|3pUTR|ENSG00000137558|unk|total|mutant (ssRNA)
RNA: GGGAGUUCUACAGUCCGACGAUCAAGUGCUUUUUUUUUUCUGAAUUAAUCCGGUAUUGGUAAAAUAUAUUUUUAAAUUCCGUCCGCUUUAUAAACACAAUCCGAAUUACAAUUAAUUAACAGAGGUAUAAUUGUCUCACUUUCCAACAGAGGAUUGAGCAUCA
B4: chr12:89642165:89642281:-|CDS|ENSG00000070961|unk|total|mutant (ssRNA)
RNA: GGGAGUUCUACAGUCCGACGAUCGCCAAAAACCUUUCUUCAAUCCGUAUGGGAAGCAUUACAAGAUGUCACUUUAAUUAUAUCCGAAAUUGCAGCCACCGUAUCAUUGGGCCUUUCUUUUUAUCAGCCUCCAGAAGGGGAUAACAACAGAGGAUUGAGCAUCA
B5: chr8:42175503:42175666:-|3pUTR|ENSG00000104368|msi1|total|mutant (ssRNA)
RNA: GGGAGUUCUACAGUCCGACGAUCAUGAAAGCAUGUCUCAACCGUAAAAGAUAACAAGAUCUUUCAGGAAAGACGGAUUGCAUCCGAAACCGACAGUAUAUUUACCGUCACAAGAGCCCAGCAGGGCCUCAAAGUUGGGGCAGGCAACAGAGGAUUGAGCAUCA
B6: chr19:42216679:42217007:-|CDS|ENSG00000160570|control|control|control (ssRNA)
RNA: GGGAGUUCUACAGUCCGACGAUCCUUUCUGCUGGAUGAGGCUCCUGGCGCCGCCGGAGGCUUAGCCCGGGCCCGCAGCGGCCUAGAGCUCCUGCUGGAGCUGGAGCGCCGCGGGCAGUGCGACGAGAGCAACCUGCGGCUGCUCAACAGAGGAUUGAGCAUCA
B7: chr1:111117940:111118053:-|3pUTR|ENSG00000156171|unk|total|mutant (ssRNA)
RNA: GGGAGUUCUACAGUCCGACGAUCAGGCUGACAGUAACACUGAUGAAUGCUGAUAAUCAGGAAACAUGAAAGAAGCCAUUUGACCGAUUAUUCUAAAGGAUAUCAUCAAGAAGACUAUUAAAAACACCUAUGCCUAUACUUUUUCAACAGAGGAUUGAGCAUCA
B8: chr8:76983344:76983445:-|CDS|ENSG00000164751|msi1|total|mutant (ssRNA)
RNA: GGGAGUUCUACAGUCCGACGAUCAGCCACCAGUGGCAAAGAAUGCGCUCUAUGUGGAGAGUGGCCCACCAUGCCUCACACCACCGGAUGUGAGCAUAUUUUCUGUUAUUUCUGUGCUAAGAGCCGUUUCUUAUUUGACGUGUACAACAGAGGAUUGAGCAUCA
B9: chr12:101746137:101746238:-|3pUTR|ENSG00000111670|msi1|total|mutant (ssRNA)
RNA: GGGAGUUCUACAGUCCGACGAUCGGUCCGUAAAUUAUUGCAGGCCACCUGUGUCUUUGUCAUACAUUCUUCUUGCUGUUGUUCCGUUUGUUUUUUUUCAAACAACCCUCUAAAAAUGUAAAAACCAUGUUCCGCUUGCAGCUGCAACAGAGGAUUGAGCAUCA
B10: ENSG00000070961:be:win_2001|CDS|ENSG00000070961|bound_else_gene|NA|bound_elsewhere_windowed (ssRNA)
RNA: GGGAGUUCUACAGUCCGACGAUCAAAUGAUAUUGUCACCGGCCUUACAUGCAUUGCUGUUGUGGGGAUUGAAGAUCCUGUGAGACCUGAGGUGCCAGAUGCAAUUAAAAAGUGUCAGAGGGCUGGAAUUACUGUGCGGAUGGUCAACAGAGGAUUGAGCAUCA
B11: ENSG00000145990:stop:overlap|stop_codon|ENSG00000145990|stop_codon|NA|stop_codon (ssRNA)
RNA: GGGAGUUCUACAGUCCGACGAUCUGAGCCCCGCCUACCUGAUCAGCGAGGCCAUGCGCCGCAGCAGGAUGUCCCUCUACUGUUAGCACAGAUUGAGAACCUCGGGGACUUGAGCCUUCUGCAGGGGAUGUCCACAGAGAGGGACAACAGAGGAUUGAGCAUCA
B12: chr9:124811826:124811928:+|3pUTR|ENSG00000185585|msi1|FALSE|unique (ssRNA)
RNA: GGGAGUUCUACAGUCCGACGAUCAAGAAAUUUUCUAGCCCAACUCCCUGUUUCAUGAAAGAGAAAAGAGGCUCAGAAAAGUUUAGAGAGCAGCUCAGUGUCACACUGGGAGCUGGGCACAGCCGAUCUCCUUCCAGAAGGGUUCAACAGAGGAUUGAGCAUCA
B13: chr6:53267885:53267986:-|3pUTR|ENSG00000012660|msi1_unk|FALSE|overlapping (ssRNA)
RNA: GGGAGUUCUACAGUCCGACGAUCUUUAAUGUAAAUCUAAUAGUACUUGUAAUUUCUUUCUGCUUAGAAUCUAAAGAUGUGUUUAGAACCUCUUGUUUAAAAAUAAUAGACUGCUUAUCAUAAAAUCACAUCUCACACAUUUGACAACAGAGGAUUGAGCAUCA
B14: chr6:53267885:53267986:-|3pUTR|ENSG00000012660|msi1_unk|total|mutant (ssRNA)
RNA: B13 RNA with U40C, A41C, U64C, A65C, U83C, A84C, U106C, A107C
B15: chr4:110049619:110049852:-|3pUTR|ENSG00000170522|msi1|FALSE|unique (ssRNA)
RNA: GGGAGUUCUACAGUCCGACGAUCUUGUUCAAUGUGACAUAAUAGUAUUAUAAUUGGUUAAGUAGCUUAAUGAUUAGGCAAACUAGAUGAAAAGAUUAGGGGCUUCCACACUGCAUAGAUUACACGCACAUAGCCACGCAUACACAACAGAGGAUUGAGCAUCA
B16: chr4:110049619:110049852:-|3pUTR|ENSG00000170522|msi1|total|mutant (ssRNA)
RNA: GGGAGUUCUACAGUCCGACGAUCUUGUUCAAUGUGACAUAACCGUAUUAUAAUUGGUUAAGCCGCUUAAUGAUCCGGCAAACCCGAUGAAAAGAUCCGGGGCUUCCACACUGCACCGAUUACACGCACACCGCCACGCAUACACAACAGAGGAUUGAGCAUCA
B17: chr9:14618660:14618761:-|3pUTR|ENSG00000175893|msi1|FALSE|unique (ssRNA)
RNA: GGGAGUUCUACAGUCCGACGAUCUUAGCUUUCCACAGGGAUUUCUUGAAAUGCUUUUGUUAUUAAACUCAAAAGGCAGUGAUUAGGAUGAAAUAAUUGUACAUAAUUUAUUUUAGUACUGACAGUGUUACAGAUUCUAAUUUACAACAGAGGAUUGAGCAUCA
B18: chr2:171983412:171983537:+|3pUTR|ENSG00000128708|unk|FALSE|unique (ssRNA)
RNA: GGGAGUUCUACAGUCCGACGAUCUGAUGACUUUAAUUUUAAAAUCUUGUGACAUUUUGCUUAUACUAAAAGUUAUCUAUCUUUAGUUGAAUAUUUUCUUUUGGAGAGAUUGUAUAUUUUAAAAUACUGUUUAGAGUUUAUGAGCAACAGAGGAUUGAGCAUCA
B19: ENSG00000198589:be:win_4601|CDS|ENSG00000198589|bound_else_gene|NA|bound_elsewhere_windowed (ssRNA)
RNA: GGGAGUUCUACAGUCCGACGAUCUGGCAGUAGUAUACUUUAUCUCUGUUCUUAUGGUCUCCAAGUACAGAGACAUUUUGGAACCCCAAAAUGAAAGGCAUAGCCAGUCAUGUACAGAAACUGGCAGUGAAAAUGAGAAUGUAUCAACAGAGGAUUGAGCAUCA
B20: chr4:17843545:17843646:+|3pUTR|ENSG00000109805|msi1|total|mutant (ssRNA)
RNA: GGGAGUUCUACAGUCCGACGAUCCUGUGCGCUUCCACGUUACUUUGGCCUGUAUUAAAGCAGCCGAGCAGCAUCAGUUAUUACCGUCCAGAAAAAGUGUGCAUCAGUCAGUCACACAGAUUUAUCACAAUCUGAGGUGGGCCUCAACAGAGGAUUGAGCAUCA
B21: chr8:22006149:22006250:+|3pUTR|ENSG00000130227|msi1|total|mutant (ssRNA)
RNA: GGGAGUUCUACAGUCCGACGAUCGAAUGUAUGAACUGGAGGAAGUUACUACAGUGGAAGGGUUCUUAAUAACAAGGUCUACCCCGCAUGAAGUAUUUAACAUUCUCCCAUCCCUUAAAAAAUAUACAUUUUUAUAAAAUGAAACAACAGAGGAUUGAGCAUCA
B22: chr6:145799413:145799514:-|3pUTR|ENSG00000118496|msi1|total|mutant (ssRNA)
RNA: GGGAGUUCUACAGUCCGACGAUCUUAUCUCACAUACUUACAACUCAACACACAGAGUGACCAUGUGCAGCUUUCUUUUUUGUCCGAUGCCACAUCCGAAGACUCAUCGCAGUGUGUUAUAUGACAGGACAAAGCAAAAACAAACAACAGAGGAUUGAGCAUCA

Substitutions are numbered along the chain they refer to. In all, about 5,800 sequences were measured (“enrichment r”: median about 0.54, highest 2% from about 16 on). The list comes from a sample in which the highest values are over-represented; it also holds similar and randomly drawn sequences.

The results in this text go back to article PMC12136788.

The target of this assay is MSI1 full-length (mouse, UniProt Q61474 1-362). Briefly: nsRBNS (natural sequence RNA bind-n-seq); RBNS binding buffer (assumed for nsRBNS): 25 mM Tris pH 7.5, 150 mM KCl, 3 mM MgCl2, 0.01% Triton X-100, 500 ug/ml BSA, 20 U/ml SUPERase-In, 4 C; UNK is unkempt and MSI1 is Musashi-1; names of the RNAs are library labels; protein concentration not given here; high values mean tight binding.
MSI1 full-length, sequence (Q61474 whole entry): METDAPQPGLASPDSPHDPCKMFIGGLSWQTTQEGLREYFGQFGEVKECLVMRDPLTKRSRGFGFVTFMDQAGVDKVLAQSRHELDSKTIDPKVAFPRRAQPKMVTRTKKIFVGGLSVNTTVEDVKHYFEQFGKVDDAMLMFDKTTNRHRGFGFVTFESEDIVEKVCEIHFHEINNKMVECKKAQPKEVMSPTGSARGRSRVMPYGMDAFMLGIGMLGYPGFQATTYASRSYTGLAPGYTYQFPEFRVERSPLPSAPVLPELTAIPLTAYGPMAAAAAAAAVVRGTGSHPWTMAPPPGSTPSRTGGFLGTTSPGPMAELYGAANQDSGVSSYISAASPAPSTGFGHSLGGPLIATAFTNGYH
The molecule B1 displayed a binding signal of 12.8 enrichment R.

Regarding B2, the binding signal turned out to be 1.04 enrichment R. The figure for B3 is 1.6 enrichment R; for B4 it is 0.453 enrichment R. The figure for B5 is 0.44 enrichment R; for B6 it is 0.233 enrichment R. Consider B7, for which the binding signal worked out at 0.337 enrichment R. Consider B8, for which the binding signal was 0.344 enrichment R.

Molecule B9 registered a binding signal of 0.343 enrichment R. For B10, the binding signal stood at 0.416 enrichment R.

Molecule B11 came in with a binding signal of 0.305 enrichment R.

B12 came in with a binding signal of 0.831 enrichment R. The figure for B13 is 26.6 enrichment R; for B14 it is 1.15 enrichment R; for B15 it is 43.1 enrichment R. Regarding B16, the binding signal stood at 0.468 enrichment R. The figure for B17 is 1.51 enrichment R; for B18 it is 3.32 enrichment R; for B19 it is 0.339 enrichment R.

With B20, the binding signal is 0.782 enrichment R.

Turning to B21, the binding signal was 0.38 enrichment R. Consider B22, for which the binding signal was 0.363 enrichment R.
